ELG1 DNA repair – ELG1-dependent DNA repair inhibition. HEK293T ELG1-luciferase reporter, luminescence, 16 h; DNA damage induced by 5-fluorouridine. Potency, µM (doses to about 46.1 µM), usual class: inhibitors. 330,000 compounds, 2.3% hits. AID 504467; also: nearly all actives have a fitted effect of over 55% in size
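Overnight (16 hr) co-exposure of 2,000 cells/well to 5-fluorouridine and compound at 37 °C preceded detection. Luciferase was quantified via ONE-Glo luminescence; loss of signal denotes inhibition.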
DT40 TDP1 no CPT – qHTS for Inhibitors of human tyrosyl-DNA phosphodiesterase 1 (TDP1): qHTS in cells in absence of CPT | DT40 Tdp1-/- hTDP1 cells, no CPT, ATP luminescence, 48 h | Potency, µM (highest dose often 46.2 µM), most hits filed as inhibitors | 420,000 compounds, 15% hits; also: nearly all actives have a fitted effect of over 55% in size
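Camptothecin absent (DMSO only). Human TDP1-complemented DT40 knockout cells, 400 cells/well, 37 °C for minimum 48 hr; ATP measured via CellTiter-Glo, 30 min dark incubation, luminescence.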
DT40 TDP1 CPT – DT40-hTDP1 cell growth loss with CPT; chicken DT40 Tdp1-/-;hTDP1 cells + 20 nM CPT, ATP luminescence, 48 h; Potency, µM (doses to about 46.2 µM), most hits filed as inhibitors; 420,000 compounds, 12% hits; also: nearly all actives have a fitted effect of over 55% in size
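Chicken DT40 Tdp1-/- cells complemented with human TDP1, 400 cells/well, exposed to compounds plus 20 nM camptothecin for at least 48 h at 37 C; viability read as ATP content by CellTiter-Glo luminescence.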
HT1080NT lethal – kills 2HG-producing HT-1080-NT fibrosarcoma cells; HT-1080-NT fibrosarcoma viability, CellTiter-Glo ATP luminescence, 48 h; Potency, µM (doses to about 46.1 µM), most hits filed as cytotoxic; 360,000 compounds, 1.6% hits; AID 686970;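 also: NT is the 2HG producing partner of a matched IDH1 knockdown line; nearly all actives have a fitted effect of over 55% in size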
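Fibrosarcoma NT cells, 750 per well in 5% FBS RPMI, were exposed to compound for 48 hours. Viability: CellTiter-Glo luminescence.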
HT1080 IDH1KD tx – kills HT-1080 cells with IDH1 knockdown; HT-1080 IDH1 knockdown viability, ATP luminescence, 48 h; Potency, µM (top dose mostly 46.1 µM), usual class: cytotoxic; 360,000 compounds, 2% hits; AID 686971
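Cytotoxicity counter-line: IDH1KD HT-1080, 48 h, CellTiter-Glo. Curves classed by r2, magnitude and activity.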
IL1B secr inh – blocks inflammasome-driven IL-1 beta release; THP-1 LPS/ATP IL-1B secretion, AlphaLISA, 16 h; active compounds read low; activity change, % at 57.5 µM; 360,000 compounds, 4.7% hits; AID 743279; in the data active = activity change below about -50%; inconclusive = mostly about -30% to -49%
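THP-1 cells pretreated 1 hr with compounds (up to 57.5 uM final), then stimulated with LPS (250 ng/mL final) plus ATP (1.25 mM final); secreted IL-1B measured by AlphaLISA after 16 hr, decreased signal indicating inhibition.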
A number is an active result; n = inactive; u = inconclusive; x = no result shown; [ ] = another dose, or the depositor's remark. Rows were chosen to be rich in hits. Some 19% of all compounds tested hit in one or more screens of this group. Unless noted, calls follow the shape of the dose curve; as a rule, active = well fitted curve in the direction sought with a large enough effect; inconclusive = small, poorly fitted or top-dose-only effect, or another doubt; inactive = no such curve, though single readings can be large; an effect the other way counts as inactive or inconclusive.

SMILES	ELG1 DNA repair	DT40 TDP1 no CPT	DT40 TDP1 CPT	HT1080NT lethal	HT1080 IDH1KD tx	IL1B secr inh
Cc1nn(CC(=O)NCc2cccc(Br)c2)c(=O)c2c1sc1ccccc12	x	n	n	x	x	x
CCOc1ccc2[nH]c(=O)c(CN(C(=O)N3CCOCC3)C3CC3)cc2c1	n	x	x	x	x	x
O=C(O)c1ccc(N/N=C/c2ccc(-c3cc(Cl)ccc3Cl)o2)cc1	u	u	26µM	u	16µM	u
Cc1nc2ncccn2c1-c1csc(Nc2ccc(S(N)(=O)=O)cc2)n1	u	n	n	n	n	n
COc1cccc(=O)c2c(C)n(CC(=O)c3ccccc3)c(C)c12	n	n	u	n	n	n
CC(C)(C)c1csc(N/N=C/c2cccnc2)n1	u	n	n	n	n	-98.9
COc1cc(C(=O)N(Cc2cc3cc(C)ccc3[nH]c2=O)CC2CCCO2)cc(OC)c1OC (stereo not drawn)	u	n	n	n	n	n
COc1cc(/C=C2\SC(=S)N(Nc3ncc(C(F)(F)F)cc3Cl)C2=O)ccc1O	u	u	21µM	n	n	u
O=C(O)CC1Cc2ccccc2C1C(=O)O (stereo not drawn)	x	n	n	n	n	n
C=CCn1c(O)c(N=NC(=S)Nc2ccc(OC)cc2)c2ccccc21	u	4.6µM	3.7µM	n	n	n
COC(=O)c1ccc(Cn2nnc3c(=O)[nH]c(C4CCN(S(=O)(=O)c5ccc(F)cc5)CC4)nc32)cc1	n	u	n	n	n	n
Cc1ccc(F)cc1C(=O)N1CCCC(c2cc(C(=O)NCc3ccc(F)cc3)no2)C1 (stereo not drawn)	x	15µM	u	n	n	u
CC1(C(=O)Nc2ccc3c(c2)OCO3)Cc2c(-c3cccc(C(N)=O)c3)ccnc2O1 (stereo not drawn)	x	4.11µM	2.91µM	u	3.66µM	n
COc1ccc(OC)c(NC(=O)CSc2nnc(-c3cccnc3)s2)c1	u	u	u	18µM	18µM	n
CCOc1ccc(C2C=C(c3ccc(C)cc3)Nc3nnnn32)cc1 (stereo not drawn)	n	12µM	9.2µM	u	13µM	n
COC(=O)CC1Oc2ccc(F)cc2-n2cc(-c3ccc(C)cc3)nc21 (stereo not drawn)	x	7.3µM	9.2µM	x	x	x
N#Cc1ccc2c(=O)n(-c3ccccc3)sc2c1	x	2.6µM	3.3µM	n	n	n
COc1ccc(NC(=O)N(C)C[C@@H]2OCc3cn(nn3)CCCC(=O)N([C@@H](C)CO)C[C@H]2C)cc1	x	n	n	n	n	n
CC(Sc1ncnc2sccc12)C(=O)Nc1ccc(C(N)=O)cc1 (stereo not drawn)	n	n	n	n	n	n
CCOC1CCCc2oc(-c3ccsc3)c(-c3cnc(OC)nc3)c21 (stereo not drawn)	x	23µM	u	n	n	n
CSc1nn(CC(=O)Nc2cc(C)ccc2C)c(N)c1S(=O)(=O)c1ccccc1	x	6.51µM	u	x	x	x
COc1ccc(/C=C/c2ccccn2)cc1	x	n	u	x	x	x
CC(C)[C@@H](C(=O)N1CCNCC1)n1cc(CCO)nn1	u	n	n	n	n	n
C/C(=N\Nc1nc2ccccc2[nH]1)c1ccc(N2CCOCC2)cc1	u	16µM	u	u	u	-96
CC(NCC(=O)Nc1ccccc1C(=O)NC1CC1)c1cccc(Cl)c1 (stereo not drawn)	n	u	u	n	n	n
SMILES	ELG1 DNA repair	DT40 TDP1 no CPT	DT40 TDP1 CPT	HT1080NT lethal	HT1080 IDH1KD tx	IL1B secr inh
CCS(=O)(=O)N1CC(=O)N(c2ccc(Cl)cc2C)C(C)(C(=O)NC2CCCCC2)C1 (stereo not drawn)	x	n	n	x	x	x
O=C(Cc1cccc2ccccc12)Nc1nc2ccccc2[nH]1	n	n	u	13µM	13µM	n
Cc1ccc(-n2ncc3c(=O)n(CC(=O)N(C(C)C)C(C)C)cnc32)cc1	n	n	n	n	n	n
Cc1ccc(S(=O)(=O)N2C[C@H]3n4c(=O)ccc(=O)n4C[C@H](OC(=O)NCc4ccccc4F)[C@@]3(O)C2)cc1	x	20.6µM	u	n	u	-107.9
COc1ccccc1-c1oc2ccccc2c(=O)c1OC	x	u	6.7µM	x	x	x
O=C(O)c1ccc(NC(=O)c2cn(-c3ccccc3)nc2-c2cccc(Cl)c2)cc1	n	3.7µM	u	u	u	n

Assay outcomes: PubChem, National Center for Advancing Translational Sciences (NCATS)
